Screening results deposited in PubChem by several laboratories.
p47phox inh: inhibitors of human p47phox binding. P14598. inhibition, % at 24.7 µM. 220,000 tested, 0.53% active. p47phox/p22phox peptide binding, fluorescence polarization, 2 h
eIF4E 4G PPI: blocks eIF4E binding to eIF4G. TR-FRET eIF4E-eIF4GI(517-606) binding, 2 h. inhibition, % at 21.7 µM. 220,000 tested, 0.37% active
14-3-3 Bad PPI: disrupts binding of bovine 14-3-3 zeta to phospho-Bad peptide. P63103. TR-FRET 14-3-3zeta/Dy647-pBad peptide displacement, 1 h. inhibition, % at 21.7 µM. 220,000 tested, 0.71% active. AID 781;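 active = inhibition above about 70%, limit read from the data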
Target sequence (P63103 whole entry, looked up): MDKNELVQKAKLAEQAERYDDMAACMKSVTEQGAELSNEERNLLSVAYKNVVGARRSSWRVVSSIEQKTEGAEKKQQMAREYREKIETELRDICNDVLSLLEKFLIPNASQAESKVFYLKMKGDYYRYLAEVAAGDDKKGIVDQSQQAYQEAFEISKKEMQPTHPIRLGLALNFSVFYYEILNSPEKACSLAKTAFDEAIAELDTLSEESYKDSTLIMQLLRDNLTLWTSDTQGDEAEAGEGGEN
Mcl1 Noxa PPI: disrupts binding of human Mcl-1 to Noxa peptide; Q07820; TR-FRET Mcl-1/Noxa peptide binding, 2 h; inhibition, % at 21.7 µM; 220,000 tested, 1.5% active; AID 1022;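 active = compounds that cut the protein-peptide binding signal by more than 50% relative to plate controls in a single-dose test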;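 note: His-tagged Mcl-1 with rhodamine Noxa BH3 peptide and terbium anti-His antibody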
Target sequence (Q07820 whole entry, looked up): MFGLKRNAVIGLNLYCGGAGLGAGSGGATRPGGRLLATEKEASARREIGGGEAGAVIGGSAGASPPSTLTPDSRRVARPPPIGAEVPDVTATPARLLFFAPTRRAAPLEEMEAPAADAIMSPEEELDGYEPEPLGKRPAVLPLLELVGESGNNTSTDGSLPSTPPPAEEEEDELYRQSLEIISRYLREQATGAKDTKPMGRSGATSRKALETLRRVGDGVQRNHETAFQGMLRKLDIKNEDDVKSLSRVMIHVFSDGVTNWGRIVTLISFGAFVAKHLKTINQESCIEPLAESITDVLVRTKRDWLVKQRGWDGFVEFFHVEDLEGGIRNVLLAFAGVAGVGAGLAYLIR
Mcl1-Bid inh: disrupts binding of human Mcl-1 to Bid peptide; 220,000 tested, 0.97% active; TR-FRET Mcl-1/Bid-Dy647 peptide binding, 1536-well; inhibition, % at 21.7 µM; AID 1021;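 active = compounds that cut the binding signal by more than half at the single screening dose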;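 note: His-tagged Mcl-1 with europium anti-His antibody binding Bid BH3 peptide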
Mcl-1 Bim block: inhibitors of Bim-Mcl-1 interaction, human. Bead-based flow cytometry, Bim peptide-Mcl-1 binding. inhibition, % at 10 µM. 190,000 tested, 0.1% active. AID 1009; in the data active = inhibition above about 40%
Numbers stand for hits; . = inactive; / = no result shown; [ ] = another dose, or the depositor's remark. Compounds with a hit are over-represented: about 3.3% of the library has one in this group of screens.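 Rule for the calls, unless noted: active = inhibition above about 30% (limit read from the data); inactive = the rest.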

SMILES	p47phox inh	eIF4E 4G PPI	14-3-3 Bad PPI	Mcl1 Noxa PPI	Mcl1-Bid inh	Mcl-1 Bim block
Oc1c(C(c2ccc(Cl)cc2)N2CCCC2)cc(Cl)c2cccnc12 (centres undefined)	.	.	.	.	73	.
Oc1ccc(/C=N/Nc2ccnc3cc(Cl)ccc23)cc1O	.	.	.	95	.	/
CC(C)(C)CN1CCNC(=O)C1CC(=O)N1CCN(c2ccccc2)CC1 (centres undefined)	.	.	.	.	.	/
O=C(c1cccs1)N1CCC(N2CCN(c3ccccc3)CC2)CC1	.	.	.	.	.	.
Cc1cc(C)cc(OCc2ccc(C(=O)NN)o2)c1	.	.	.	.	.	/
Cc1ccc(CNC(=O)[C@H]2C[C@@H]2[C@H](NP(=O)(c2ccccc2)c2ccccc2)c2ccccc2)o1	.	.	.	.	.	.
Cc1occc1C(=O)NNC(=O)C1CC1	.	.	.	.	.	.
O=C(CS(=O)(=O)Cc1ccccc1)Nc1nc2ccccc2s1	56	.	.	.	.	.
CNC(=O)/C=C1\NC(C)(C)Cc2ccccc21	.	.	.	.	.	.
Cc1cccc2cc(-c3ccccc3)c(-c3ccccc3)c[n+]12	49	.	.	.	.	.
COc1cccc(NC2=NCC(=O)N2Cc2cccs2)c1	.	.	71	.	.	.
O=C(CNc1ccc2ccccc2c1)N/N=C/c1ccc([N+](=O)[O-])o1	.	.	.	70	65	.
COc1cccc(C(=O)Nc2sc(C(C)C)cc2C(N)=O)c1OC	.	.	.	.	.	/
COc1ccc(-c2c(C(F)(F)F)oc3cc(OCC(=O)Nc4ccccc4C(F)(F)F)ccc3c2=O)cc1OC	31	.	.	.	.	.
O=C(NC(Cc1ccccc1)C(=O)O)c1ccc(S(=O)(=O)N2CCCC2)cc1 (centres undefined)	.	.	.	.	.	.
Cc1ccc(C2CC(C(F)(F)F)n3nc(C(=O)NCCN4CCOCC4)cc3N2)cc1 (centres undefined)	.	.	.	.	.	.
CCOC(=O)c1ccc(Nc2nc(-c3cccnc3)nc3ccccc23)cc1	.	.	75[fluorescence artefact?]	.	.	.
C=C(C)C1CC=C(C)/C(=N/NC(=O)c2ccc(NC(=O)c3cccc(C)c3)cc2)C1 (centres undefined)	37	.	.	.	.	.
CCOc1ncccc1C(=O)OCC(=O)Nc1c(C)cccc1C	.	.	.	.	.	.
COc1ccc2oc(=O)c(/C(C)=N/Nc3nc(-c4cc(C)ccc4C)cs3)cc2c1	.	.	.	.	.	.
COC(=O)c1cc(=O)n(Cc2ccc(F)cc2)c(=Nc2ccccc2)s1	.	.	.	52	.	/
O=C(Nc1ccc(F)cc1)N1CCCN(c2ccc(C(F)(F)F)cn2)CC1	.	.	.	.	82.6	/
CCN1CCN(CCNC(=O)c2ccc(/C=C3\Sc4ccccc4N(Cc4ccccc4F)C3=O)cc2)CC1	85.9	.	.	.	.	.
C=C(C)C(=O)Nc1cccc(C2=NOC3(C2)C[C@H](C(N)=O)N(C(=O)CC#N)C3)c1 (some centres undefined)	.	.	.	.	.	/
CC1CC(C)CN(S(=O)(=O)c2ccc(C(=O)OCC(=O)NCCN3C(=O)CSC3=O)cc2)C1 (centres undefined)	.	.	.	.	.	.
SMILES	p47phox inh	eIF4E 4G PPI	14-3-3 Bad PPI	Mcl1 Noxa PPI	Mcl1-Bid inh	Mcl-1 Bim block
Cc1[nH][nH]c(=O)c1C(c1ccc(-c2ccc(F)cc2)o1)c1c(C)[nH][nH]c1=O	.	.	.	.	.	.
Cc1cccc(-n2c(N)c(C(=O)NCCN3CCOCC3)c3nc4ccccc4nc32)c1	.	.	71	.	.	.
N#Cc1ccc(-c2ccccc2)nc1SCC(=O)c1cc2ccccc2oc1=O	.	.	.	.	64	.
OC(CNC1CCCc2ccccc21)COc1ccc2ccccc2c1 (centres undefined)	.	.	.	.	52.3	.
Cc1ccc(C23CC4CC(CC(C(=O)N5CCOCC5)(C4)C2)C3)cc1	.	.	.	.	58	.
COc1ncccc1-c1nnn(-c2ccc(F)cc2)n1	.	.	.	.	.	.
N#C/C(=C/c1ccccc1)c1nn(CCO)c(N)c1C#N	.	.	.	.	.	.
Cc1nc(N)sc1C(=O)N1N=N1	.	.	.	.	.	/
O=C(N/N=C/c1ccc(-c2ccc(Cl)c(C(=O)O)c2)o1)c1cc2c(ccc3ccccc32)o1	.	.	.	110	96	/
O=C(Nc1cccc(NC(=O)C2C3CC4OC(=O)C2C4C3)c1)c1ccccc1 (centres undefined)	.	.	.	.	.	.
Cc1[nH]n(C(N)=S)c(=O)c1N=Nc1ccc2ccccc2c1	.	.	.	.	.	.
C=C(C)C(=O)Nc1cccc(C2=NOC3(C2)C[C@@H](C(N)=O)N(C(=O)CC(c2ccccc2)c2ccccc2)C3)c1 (some centres undefined)	.	.	.	56.2	.	/
c1ccc(-c2nc3ccccc3c3nncn23)cc1	34.7	.	.	.	.	.
CC(=O)N1N=C(c2ccc(Cl)cc2)CC1c1ccco1 (centres undefined)	.	.	.	.	.	/
Cc1ccc(/C=N/n2c(-c3cccnc3)n[nH]c2=S)s1	.	.	.	51	.	.
CC(=O)c1cnc2n(c1=O)CCS2	.	.	.	.	.	.
CN(C(=O)COc1ccc([N+](=O)[O-])cc1)C1CCS(=O)(=O)C1 (centres undefined)	/	.	.	.	.	.
N=C1SCC(=O)N1c1ncc(Cc2cccc(Cl)c2)s1	.	.	.	.	.	.
CCN1C(=O)/C(=C/c2cccs2)S/C1=N\S(=O)(=O)c1ccc(C)cc1	.	.	.	.	.	.
CCOC(=O)c1ccc(Nc2ncnc3ccccc23)cc1	.	.	.	.	.	.
CCCCCCN1C=CC(=C/C=C(\C#N)C(=O)OCC)C=C1	33.2	.	.	.	.	.
COc1ccc(CN2CCN(C(=O)CN3C(=O)C4C5C=CC(C5)C4C3=O)CC2)c(OC)c1OC (centres undefined)	.	.	.	.	.	.
COC(=O)N=Nc1c(O)[nH]c2ccc(Br)cc12	.	.	.	.	.	/
COc1ccc(NC(=O)c2cc3cccc(OC)c3oc2=Nc2ccc(C(=O)O)cc2)cc1OC	.	.	.	77	.	.
Cc1cc(C(=O)CSc2nnc(-c3ccccc3)n2C)c(C)n1C	.	.	.	.	.	.
COc1ccc(C(=O)n2nnc3ccccc32)cc1OC	.	.	.	.	.	.
Cc1cccc(-c2c3c(=O)n(C)c(=O)n(C)c3cn2C2CCCCC2)c1	.	.	.	.	.	.
CCN(C(=O)COC(=O)c1ccc(Br)o1)C1CCCCC1	.	.	.	.	.	.
Cc1cccc(N2CCN(C(=O)Cn3sc4nc(C)cc(C)c4c3=O)CC2C)c1 (centres undefined)	.	.	.	59	.	.
